From PubChem
In the library only some 12% were active in any assay of this set; here they are far more common.
BAZ2B block – inhibitors of human BAZ2B bromodomain; Q9UIF8; AlphaScreen BAZ2B-H3K14Ac peptide displacement; Potency, µM (doses to about 114 µM), inactives show top-dose activity change, negative = inhibition, most hits filed as inhibitors; 4.4% of 360,000 active; also: % is scaled to controls: 0 for no effect and ±100 for the full control effect; nearly all actives have a fitted effect of over 60% in size
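AlphaScreen luminescence quantifies BAZ2B engagement of H3K14Ac peptide; the protein and biotinylated peptide are both at 50 nM final, buffer PBS pH 7.4 with 0.01% Tween-20, all steps at room temperature.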
Sfp inh – blocks B. subtilis Sfp PPTase activity; Q9F4F7; Biochemical Sfp PPTase activity, qHTS; Potency, µM, for the others: largest response in the series, negative = inhibition, usual class: inhibitors; 3.5% of 310,000 active;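 also: the enzyme is Sfp with the accession as filed and its product quenches rhodamine fluorescence; 0% = enzyme reaction without inhibitor and -100% = no enzyme wells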
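Fluorescence-quenching assay with 15 nM Sfp, 5 uM rhodamine-CoA and 12.5 uM BHQ-2-labelled ybbR peptide in pH 7.6 Hepes/MgCl2 buffer. Enzyme was pre-incubated with compound for 15 min at room temperature. Rate was taken from the 30-min fluorescence change (525/598 nm).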
HP1b chromo inh – inhibitors of HP1-beta chromodomain binding to methylated histone tails. P83916. AlphaScreen HP1-beta / biotin-H3K9me3 peptide binding. Potency, µM (doses to about 114 µM), inactives show top-dose activity change, negative = inhibition, usual class: inhibitors. 0.56% of 390,000 active; also: nearly all actives have a fitted effect of over 70% in size
Target sequence (P83916 whole entry, looked up): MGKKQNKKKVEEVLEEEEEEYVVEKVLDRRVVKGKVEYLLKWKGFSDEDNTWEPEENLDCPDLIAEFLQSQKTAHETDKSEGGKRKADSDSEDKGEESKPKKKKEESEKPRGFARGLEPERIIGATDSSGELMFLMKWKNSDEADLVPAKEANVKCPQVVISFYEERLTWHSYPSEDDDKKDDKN
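Compound inhibition of the preformed complex between 50 nM HP1-beta and 50 nM biotinylated H3K9me3 peptide was read by AlphaScreen. Buffer was PBS pH 7.4 with 0.01% Tween-20. Incubations ran 30 min at room temperature, with 10 ug/mL donor/acceptor beads.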
PLK1 PBD inh – PLK1 (human) polo-box domain binding inhibition. P53350. Plk1 PBD binding of FITC phosphopeptide, fluorescence polarization. Potency, µM, inactives show max response, negative = inhibition, most hits filed as inhibitors. 2.8% of 360,000 active; also: series mostly up to about 57 µM; % is scaled to controls: 0 for no effect and ±100 for the full control effect; nearly all actives have a fitted effect of over 65% in size
JMJD2A Tudor inh – JMJD2A Tudor domain (human) inhibition; Potency, µM (highest dose often 114 µM), for inactives: at the top dose activity change, negative = inhibition, most hits filed as inhibitors; AlphaScreen JMJD2A-Tudor / H3K4me3 peptide binding; 4.4% of 390,000 active; O75164; also: % is scaled to controls: 0 for no effect and ±100 for the full control effect; nearly all actives have a fitted effect of over 50% in size
G9a inh – G9a (human) methyltransferase inhibition; Q96KQ7; Potency, µM (doses to about 102 µM), for the others: at the top dose activity, negative = inhibition, most hits filed as inhibitors; 8.8% of 350,000 active; G9a H3K9 monomethylation, AlphaScreen, 2 h; also: % is scaled to controls: 0 for no effect and ±100 for the full control effect; nearly all actives have a fitted effect of over 75% in size
Target sequence (Q96KQ7 913-1193 limits assumed): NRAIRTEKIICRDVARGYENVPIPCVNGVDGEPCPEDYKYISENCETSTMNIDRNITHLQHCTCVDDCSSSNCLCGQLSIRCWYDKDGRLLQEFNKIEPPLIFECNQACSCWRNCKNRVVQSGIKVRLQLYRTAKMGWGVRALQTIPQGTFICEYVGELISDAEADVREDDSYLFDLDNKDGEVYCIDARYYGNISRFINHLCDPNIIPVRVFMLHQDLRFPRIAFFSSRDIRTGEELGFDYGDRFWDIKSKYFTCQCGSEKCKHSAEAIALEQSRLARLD
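Quantitative HTS format: methyltransferase activity on a biotin-tagged H3K9 peptide is measured by AlphaScreen, using a rabbit anti-monomethyl-H3K9 antibody with streptavidin donor and anti-IgG acceptor beads. Final levels are 20 nM enzyme, 500 nM peptide, 20 uM SAM; 2 h RT.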
* hit, by the source's call; ? = inconclusive; . = no result shown; [ ] = dose if it differs, or a comment. Calls follow the shape of the dose curve; as a rule, active = well fitted curve in the direction sought with a large enough effect; inconclusive = small, poorly fitted or top-dose-only effect, or another doubt; inactive = no such curve, though single readings can be large; an effect the other way counts as inactive or inconclusive. Potency is read from the fitted curve at half-maximal effect.

SMILES | BAZ2B block | Sfp inh | HP1b chromo inh | PLK1 PBD inh | JMJD2A Tudor inh | G9a inh
CN(C)c1ccc(-c2nc(NCCc3cnc[nH]3)c3ccccc3n2)cc1 | . | 0% | . | . | . | 1%[0.501 µM]
COc1ccccc1CN1CC[C@@]2(CCCN(S(=O)(=O)c3ccccc3)C2)C1 | . | 22% | . | . | . | -4%[12.7 µM]
O=C(Cc1cccs1)N/N=C/c1ccccn1 | -19% | ? | 32% | 1% | ? | 1.4µM*
COc1ccc(CCNCC(=O)Nc2ccc(OC(F)(F)F)cc2)cc1OC | ? | -11% | ? | -14% | 20µM* | 32µM*
CC(=O)Nc1nnc(-c2ccco2)o1 | ? | -23% | 8% | -5% | 4µM* | 7%
c1ccc2c(c1)c1c(c3ccccc32)CN2CCCC2C1 (centres undefined) | . | . | -11% | -22% | -29% | .
O=C1c2c(-c3ccc(Br)cc3)noc2CCN1Cc1cn(Cc2ccccc2)nn1 | . | . | . | -6% | . | .
CCCc1sc(N)nc1-c1ccc(Cl)cc1 | -37% | 10% | -2% | 4% | -35% | 45µM*
O=C(N/N=C/c1ccccn1)c1ccc(Cl)cc1 | 1% | 32µM* | 24% | -2% | -28% | ?
COc1ccc(S(=O)(=O)N2CCOCC2)cc1NC(=O)CCc1nc2ccccc2c(=O)[nH]1 | -17% | -25% | 10% | -29% | -4% | ?
O=C(Cc1csc2ccccc12)NCc1ccc(F)cc1 | -2% | . | 11% | . | -11% | 3%[59 µM]
CSc1cc(-c2ccc(Cl)cc2)c(C(=O)NC(C)C)s1 | 7% | 6% | -7% | 3µM* | ? | 27%
O=C(CC1C(=O)NCCN1Cc1ccc(-c2ccccc2)cc1)NCCOc1cccnc1 (centres undefined) | -9% | -14% | 11% | -7% | -28% | 50µM*
NNc1nc(-c2ccccc2)c2ccccc2n1 | -32% | -27% | 38% | -11% | -20%[57.1 µM] | 0%
Cc1cc(C)c(S(=O)(=O)NCC(c2ccco2)S(=O)(=O)c2cccs2)c(C)c1 (centres undefined) | -18% | . | 13% | . | -31% | -9%[59 µM]
COc1ccc(NC(=O)CNC(=O)C2CCCCC2)cc1 | -2% | 3% | 43% | -4% | -14% | .
Cn1c(=O)n(C)c2cc(/C=N/NC(N)=S)ccc21 | -37% | 32µM* | -9% | -27% | -10%[57.1 µM] | 20µM*
CNC[C@H](O)c1cccc(O)c1 | -9% | 12% | 54% | -6% | -1% | -8%[59 µM]
CN(C)/C=C/C(=O)c1ccc(-n2cccc2)cc1 | ? | 3% | 18% | -4% | ? | ?
COc1ccccc1NC1=C(NC(C)=O)C(=O)c2ccccc2C1=O | ? | -97% | 50µM* | ? | ? | 7.9µM*
O=C(O)c1cc(O)c2c(c1)[C@H]([C@H]1c3cc(C(=O)O)cc(O)c3C(=O)c3c(O[C@@H]4O[C@H](CO)[C@@H](O)[C@H](O)[C@H]4O)cccc31)c1cccc(OC3O[C@H](CO)[C@@H](O)[C@H](O)[C@H]3O)c1C2=O (some centres undefined) | 0.79µM* | . | ? | 1.7µM* | 0.32µM* | 1.3µM*
CC(=O)c1sc(NC(=O)c2c(F)cccc2F)nc1C | ? | 2% | 21% | -10% | -18% | -25%[59 µM]
Cc1[nH][nH]c(=O)c1C(c1c(C)[nH][nH]c1=O)c1cn(Cc2cccc3ccccc23)c2ccccc12 | ? | -15% | 28µM* | 7.5µM* | -27%[11.4 µM] | 45µM*
CCOc1ccc(C(C(=O)NCC2CCCO2)N(C(=O)c2snc(C(N)=O)c2N)c2ccc3c(c2)OCCO3)cc1 (centres undefined) | -22% | 11% | 38% | -5% | -29% | 5%[59 µM]
CCOc1ccc(S(=O)(=O)NCCc2sc3nc(-c4ccc(C)cc4)nn3c2C)cc1 | 1% | . | 14% | . | -23% | 2%[59 µM]
Oc1ccccc1C(=S)N1CCN(C(=S)c2ccccc2O)CC1 | 6% | 28µM* | ? | 24µM* | -33% | 3.5µM*
COc1ccc(-n2c3c(cc(C(=O)NNc4ccccc4C)c2=O)C(=O)CC(C)(C)C3)cc1 | . | 4% | 8% | -3% | -11% | 50µM*
CCOC(=O)C1=C(CS(=O)(=O)c2ccc(Br)cc2)NC(=O)NC1c1ccccc1 (centres undefined) | -12% | . | 30% | . | -18% | -18%[59 µM]
